# The campaign covered roughly 400,000 compounds. About 2,100 (0.53%) were called active. About 14% were inconclusive and are not listed. No rule for the calls is given here. Only a selection was taken, and actives are over-represented in it overall.
# Target: Ataxin-2 (Homo sapiens) (UniProt Q99700)
# Experiment: qHTS for Inhibitors of ATXN expression.
# Assay type: functional
# Ataxin-2 (Homo sapiens), sequence (Q99700 whole entry): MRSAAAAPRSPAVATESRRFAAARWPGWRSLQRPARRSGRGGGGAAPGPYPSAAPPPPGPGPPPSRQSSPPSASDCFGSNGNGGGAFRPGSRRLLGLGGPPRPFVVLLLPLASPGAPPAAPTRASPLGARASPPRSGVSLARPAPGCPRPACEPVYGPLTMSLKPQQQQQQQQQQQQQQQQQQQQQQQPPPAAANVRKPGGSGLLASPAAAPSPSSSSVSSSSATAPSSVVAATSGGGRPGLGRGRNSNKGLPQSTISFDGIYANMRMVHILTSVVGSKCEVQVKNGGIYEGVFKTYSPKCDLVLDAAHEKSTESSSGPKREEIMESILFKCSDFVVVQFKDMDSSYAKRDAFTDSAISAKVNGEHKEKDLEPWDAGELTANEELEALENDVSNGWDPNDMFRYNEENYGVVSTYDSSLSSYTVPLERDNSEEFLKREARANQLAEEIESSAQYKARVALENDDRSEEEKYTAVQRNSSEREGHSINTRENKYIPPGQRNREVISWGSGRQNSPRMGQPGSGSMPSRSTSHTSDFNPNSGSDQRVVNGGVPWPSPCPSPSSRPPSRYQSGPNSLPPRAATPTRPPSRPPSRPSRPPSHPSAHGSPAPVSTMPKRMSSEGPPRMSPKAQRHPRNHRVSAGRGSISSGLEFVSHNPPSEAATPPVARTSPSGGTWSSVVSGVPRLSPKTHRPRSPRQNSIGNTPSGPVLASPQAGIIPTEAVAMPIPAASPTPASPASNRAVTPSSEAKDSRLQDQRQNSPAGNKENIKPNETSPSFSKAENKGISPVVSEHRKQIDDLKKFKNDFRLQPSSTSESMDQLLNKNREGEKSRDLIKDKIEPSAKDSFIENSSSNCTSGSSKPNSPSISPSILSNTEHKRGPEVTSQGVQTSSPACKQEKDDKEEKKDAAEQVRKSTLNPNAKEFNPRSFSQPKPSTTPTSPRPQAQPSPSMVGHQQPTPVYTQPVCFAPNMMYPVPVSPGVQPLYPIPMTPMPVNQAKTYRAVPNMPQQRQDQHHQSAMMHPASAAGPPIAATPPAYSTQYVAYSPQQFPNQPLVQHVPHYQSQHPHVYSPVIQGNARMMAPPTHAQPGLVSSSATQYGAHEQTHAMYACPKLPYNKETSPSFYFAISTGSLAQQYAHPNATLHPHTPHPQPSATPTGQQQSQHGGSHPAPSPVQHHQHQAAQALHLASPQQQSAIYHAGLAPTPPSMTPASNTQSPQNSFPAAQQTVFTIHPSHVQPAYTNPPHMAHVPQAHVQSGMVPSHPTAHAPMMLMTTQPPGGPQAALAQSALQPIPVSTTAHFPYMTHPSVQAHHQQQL
row,SMILES,Potency
1,CCOc1cccc(NC(=O)c2sc3nc(-c4ccc(F)cc4)ccc3c2N)c1,inactive
2,Cc1c(Cl)cccc1NC(=O)CN1CCN(CCNC=C2C(=O)CC(c3ccccc3)CC2=O)CC1 (configuration not stated),inactive
3,CSc1nc(-c2ccc(N(C)C)cc2)c(C#N)c(=O)n1C,inactive
4,CCN1CCN(Cc2ccc(NC(=O)c3ccc(C)c(NC(=O)c4cccc5[nH]ccc45)c3)cc2C(F)(F)F)CC1,35.5 µM (active)
5,Cn1c(SCc2ccccc2F)nc2ccccc2c1=O,inactive
6,O=C(CN(Cc1ccc(F)cc1)C(=O)CCC(=O)Nc1nccs1)NCc1ccccc1,inactive
7,COc1cccc(NC(=O)CSc2nc3ccc(NC(=O)c4ccco4)cc3s2)c1,35.5 µM (active)
8,Cc1sc2nc(C(C)C)nc(SCC(=O)N3CCN(C(=O)c4ccco4)CC3)c2c1C,39.8 µM (active)
9,COCOCCn1cc(CN2CCS(=O)(=O)N(Cc3ccc(-c4ccc(Cl)c(Cl)c4)cc3)C(C(C)C)C2=O)nn1 (configuration not stated),28.2 µM (active)
10,CCn1nc(NC(C)=O)c2cc3ccc(C)cc3nc21,inactive
11,Cc1cc(C)c(CN2CCN(CCCn3cnc(C(=O)Nc4ccc(C)c(C)c4)n3)CC2)c(C)c1,35.5 µM (active)
12,CCCCc1c(-c2ccc(OC)cc2)ncn1CCc1ccccc1OC,39.8 µM (active)
13,CCOC(=O)c1cc2c(=O)n3ccccc3nc2n(Cc2ccco2)/c1=N\C(=O)c1cccc(Br)c1,inactive
14,COc1cc(NC(=O)c2cc(Cl)ccc2Cl)ccc1NC(=O)c1cc2ccccc2o1,22.4 µM (active)
15,CN1CCc2c(sc3c2C(=O)NC(c2ccc(-c4ccc(Cl)cc4)o2)N3)C1 (configuration not stated),inactive
16,CC1CC(Nc2ccccc2)c2ccccc2N1C(=O)c1ccncc1 (configuration not stated),inactive
17,CC(=O)N1CCN(Cc2nc(O)c3c(-c4ccccc4)csc3n2)CC1,inactive
18,CC(C)(C)c1ccc(C(=O)NNc2ncccc2-n2cccc2)cc1,inactive
19,COc1ccc(C2CC(c3cccc(Cl)c3)=NN2c2ccc(S(N)(=O)=O)cc2)cc1 (configuration not stated),inactive
20,CCCCn1nc(NC(=O)CCC)c2cc3cc(OC)ccc3nc21,inactive
21,CCCCc1c(-c2cccc(F)c2)ncn1CCc1ccccc1OC,39.8 µM (active)
22,COc1ccccc1-n1c([S-])c(C(=O)Nc2ccccc2C(F)(F)F)[n+]2ccc(C(=O)NCCO)cc12,inactive

row,SMILES,Potency
1,C/C(=N\NC(=O)COc1ccc([N+](=O)[O-])cc1)c1ccco1,inactive
2,CCn1c([N+](=O)[O-])nc2c1c(=O)[nH]c(=O)n2C,22.4 µM (active)
3,O=C(CSc1nc(-c2ccc(F)cc2)[nH]c1-c1ccc(F)cc1)Nc1ccc2c(c1)OCCO2,39.8 µM (active)
4,CC(=O)Nc1cc2ccc(OC(C)=O)cc2oc1=O,inactive
5,Cc1cccn2c(=O)c3cc(C(=O)NCc4ccc(F)cc4)c(=N)n(CC4CCCO4)c3nc12 (configuration not stated),inactive
6,CN1CCN(c2nc(-c3cccnc3)nc3scc(-c4ccccc4)c23)CC1,inactive
7,O=C(CCCC(=O)NNC(=O)Nc1ccccc1)NNC(=O)Nc1ccccc1,inactive
8,COc1cc2oc(=O)cc(-c3ccc(-c4ccc(N(C)C)cc4)cc3)c2c(OC)c1OC,inactive
9,CC1CCc2c(sc3ncn(CC(=O)N4CCCCC4)c(=O)c23)C1 (configuration not stated),inactive
10,CC(C)(O)C#Cc1ncc(C(F)(F)F)cc1Cl,inactive
11,CCN(CC)c1ccc2cc(-c3nnc(-c4ccncc4)o3)c(=O)oc2c1,inactive
12,O=C(Cn1nnc(-c2ccccc2)n1)NCC(=O)Nc1ccc(F)c(F)c1F,inactive
13,Nc1cccc(Oc2c(F)c(F)c(Oc3cccc(N)c3)c(F)c2F)c1,inactive
14,Brc1ccc(C2CC(c3ccccc3)=Nc3ccccc3N2)cc1 (configuration not stated),inactive
15,CCOC(=O)Cn1nc(C)c(NC(=O)COc2ccc([N+](=O)[O-])c(C)c2)c1C,inactive
16,CCc1ccc(C2c3c(-c4cc(C)ccc4O)n[nH]c3C(=O)N2Cc2cccnc2)cc1 (configuration not stated),39.8 µM (active)
17,Nc1ncn([C@H]2O[C@@H](CO)[C@@H](O)[C@@H]2O)c(=O)n1,5.01 µM (active)
18,CC[C@@]1(c2ccccc2OC)ON(c2ccccc2C(F)(F)F)C1=O,22.4 µM (active)
19,Cc1ccc(S(=O)(=O)c2ccc([N+](=O)[O-])cn2)cc1,39.8 µM (active)
20,Cc1ccc2c(c1)C(c1ccccc1)N(C(=O)COc1ccc(Cl)cc1Cl)CC(=O)N2 (configuration not stated),28.2 µM (active)
21,Nc1nc(-c2ccc(Cl)cc2)c(N=Nc2ccc(S(=O)(=O)N3CCOCC3)cc2)s1,29.9 µM (active)
22,O=C(C1CCN(c2ncnc3c2nc2n3CCCCC2)CC1)N1CCN(c2ccc(F)cc2)CC1,22.4 µM (active)

row,SMILES,Potency
1,CN(C)C(=O)CCc1ccc2c3c([nH]c2c1)[C@]1(CCC2CCCC2)[C@@H](C(=O)N2CCOCC2)C[C@H](CC(=O)NCCC2=CCCCC2)C(=O)N1CC3,35.5 µM (active)
2,Cc1[nH]c2ccccc2c1C(=O)CSc1ccc(Cl)cc1,inactive
3,COc1ccc(Nc2cc(C)c3cc(NC(=O)c4cc(OC)cc(OC)c4)ccc3n2)cc1,inactive
4,COc1cccc2oc3cc(C#CC4(O)CCCCC4)ccc3c(=O)c12,22.4 µM (active)
5,COc1ccc(NC(=O)CSc2nc(C)cs2)c(OC)c1,inactive
6,CC(=O)NC(Cc1ccccc1C)C(=O)NC1CCN(C(=O)NCc2ccccc2)CC1 (configuration not stated),inactive
7,COc1ccc(-n2cccc2/C=C/[N+](=O)[O-])cc1,31.6 µM (active)
8,CC(c1ccon1)N(C)C(=O)c1cnn(-c2ncc3c(n2)-c2ccccc2CC3)c1C1CC1 (configuration not stated),inactive
9,Cc1cc(C)c2cc(CN(Cc3nnnn3C3CCCCC3)CC3CCCO3)c(O)nc2c1 (configuration not stated),22.4 µM (active)
10,O=C(NC1CCCC1)c1[nH]nc2ccccc12,inactive
11,COc1cc2c(cc1OC)C(c1ccccc1)N(C(=O)CCl)CC2 (configuration not stated),25.1 µM (active)
12,CCCCCCc1cc2cc(S(=O)(=O)c3ccc(F)c(Cl)c3)c(=O)oc2cc1O,inactive
13,Oc1nc2c(O)ncnc2nc1-c1ccccc1,inactive
14,O=C(CCNC(=O)Cn1cnc2ccccc2c1=O)NCC1CCCO1 (configuration not stated),inactive
15,Cc1cc(C)n(-c2cc(C(C)(C)C)nc3c(-c4ccccc4)cnn23)n1,inactive
16,O=C(COC(=O)CCS(=O)(=O)c1ccccc1)Nc1ccccc1,inactive
17,CCOc1ccc(NS(=O)(=O)c2ccc(C(=O)NCC3CCCO3)cc2)cc1 (configuration not stated),inactive
18,CCc1ccc(S(=O)(=O)ON2C(=O)c3ccccc3C2=O)cc1,23.8 µM (active)
19,O=C1C=C(C#Cc2ccc(Oc3ccccc3)cc2)C[C@@H](c2ccc(F)cc2)C1,28.2 µM (active)
20,O=C1NC[C@@H](c2ccccc2)OC(=O)[C@@H](Cc2ccc(F)cc2)CC/C=C/C[C@H]1CC(=O)N(CCO)Cc1ccccc1,28.2 µM (active)
21,COC(=O)c1cccc(OCCCN2CCC(C(O)(c3ccccc3)c3ccccc3)CC2)c1,35.5 µM (active)
22,O=C(C1CCCO1)N(c1ccc(F)cc1)C1C=CS(=O)(=O)C1 (configuration not stated),inactive

row,SMILES,Potency
1,O=C1CCN2C=Nc3cccc4ccc1c2c34,inactive
2,CCn1cc(CN2CCCC(CNS(=O)(=O)c3cccc4cccnc34)C2)cn1 (configuration not stated),3.16 µM (active)
3,O=C(N/N=C\c1c(O)ccc2ccccc12)c1ccc(S(=O)(=O)N2CCCCC2)cc1,inactive
4,CC(C)(C)c1ccc(OCC(=O)NNC(=O)Nc2ccccc2)cc1,inactive
5,N#CC1=C(N)Oc2cc(O)ccc2C1c1ccc(Br)s1 (configuration not stated),inactive
6,N#C/C(=C\c1cccnc1)c1nc2c(s1)CCCC2,inactive
7,CC1(C)NC(=O)N(CC(=O)N2CCN(S(=O)(=O)c3cc(Cl)ccc3Cl)CC2)C1=O,inactive
8,Cc1c(NS(=O)(=O)c2cc([N+](=O)[O-])ccc2Cl)c(=O)n(-c2ccccc2)n1C,inactive
9,CCN(c1ccc(OCC(=O)OCC(=O)Nc2ccc(F)c(F)c2F)cc1)S(=O)(=O)c1ccccc1,inactive
10,COc1ccc(C(=O)NNC(=O)c2ccc3ccccc3n2)cc1,17.8 µM (active)
11,Nc1c(S(=O)(=O)c2ccccc2)c2nc3ccccc3nc2n1/N=C/c1cccc(O)c1,39.8 µM (active)
12,CCCCCCSc1ccc(-c2nc3cnccn3c2NCCCC)cc1,inactive
13,O=S(=O)(c1ccccc1)N1CCCN(S(=O)(=O)c2ccccc2)CC1,inactive
14,C[C@@H]1CN([C@H](C)CO)C(=O)c2cccc(NC(=O)Nc3ccc(F)cc3)c2O[C@H]1CN(C)C(=O)Nc1ccc(C(F)(F)F)cc1,28.2 µM (active)
15,CCN(CC)CCNC(=O)C(Cl)=C1C(Cl)=C(Cl)C(Cl)=C1Cl,44.7 µM (active)
16,O=C(CN1C(=O)c2cccc3cccc1c23)NC1CCCCC1,inactive
17,COc1ccc(/C=C/c2nc(C#N)c(N3CCCCC3)o2)cc1OC,inactive
18,Cc1ccc(C(=O)OCC(=O)NCCc2ccccc2)cc1C,inactive
19,Cc1[nH]c2ccccc2c1C1=CC(=O)C=CC1=O,39.8 µM (active)
20,O=C(NCc1ccccc1)c1cccc2c1C(=O)c1ccc(/C=C/c3ccccc3)cc1S2(=O)=O,inactive
21,Cc1cccc2cc(C#N)c(NCCNS(=O)(=O)c3ccccc3)nc12,inactive
